Bioassay records as filed in PubChem.
aSyn 5UTR act: Activators working through SNCA 5'UTR binding (MLPCN). activity score, % (tested at 7.5 µM), hits read low. alpha-synuclein 5'UTR reporter, activators screen. 300,000 compounds, 7.1% hits; in the data active = activity score below about -60%
Of the large screens only hits and unclear results are named; the others gave an inactive call. Only a selection was taken, and hits are over-represented in it overall.

Cc1cc(NC(=O)CSc2cn(CCNC(=O)c3ccc(Cl)cc3)c3ccccc23)no1	aSyn 5UTR act -90.4
Cc1ccn2cc(-c3ccc(NC(=O)c4ccco4)cc3)nc2c1	aSyn 5UTR act -95
N/C(=N\OC(=O)c1ccc(F)cc1)c1ccccc1	aSyn 5UTR act -298
O=c1[nH]c(-c2ccccn2)nc2sc(-c3ccccc3)cc12	aSyn 5UTR act -91
O=c1c2c(nc3cc(-c4ccc(F)cc4)[nH]n13)CCC2	aSyn 5UTR act -87.4
Cc1ccc(NC(=O)CSc2ncc3ccccn23)cc1	aSyn 5UTR act -67
O=[N+]([O-])c1cc(S(=O)(=O)NCCN2CCOCC2)ccc1Sc1nnnn1-c1ccccc1	aSyn 5UTR act -95.8
COCCN(C(=O)COC(=O)/C=C/c1ccccc1Cl)c1c(N)n(Cc2ccccc2)c(=O)[nH]c1=O	aSyn 5UTR act -92
COc1cccc(OC)c1-c1nn2c(-c3ccco3)nnc2s1	aSyn 5UTR act -78
Cc1sc(NC(=O)c2ccco2)nc1-c1ccccc1	aSyn 5UTR act -95
Nc1ccc2c(c1)C(=O)C(=O)c1ccccc1-2	none
Cc1nnc(NC(=O)c2cc3ccccc3o2)s1	aSyn 5UTR act -82
Cc1ccc(CC2CC(=O)N(Cc3ccco3)C2=O)cc1 (stereo unspecified)	aSyn 5UTR act -129
COc1cccc(C(=O)Nc2ccc(C3CC3(Cl)Cl)cc2)c1 (stereo unspecified)	aSyn 5UTR act -169
O=c1oc(-c2ccc(Br)cc2)nc2ccccc12	aSyn 5UTR act -130
CCOC(=O)c1sc2ccccc2c1NC(=O)c1coc2ccccc2c1=O	aSyn 5UTR act -74
Cc1ccc(-c2csc(NC(=O)CSc3nc(C)cs3)n2)cc1	aSyn 5UTR act -159.9
C/C(N)=C(/C#N)C(=O)CSc1ccccc1F	aSyn 5UTR act -115
CCCc1ccc2oc(C(=O)N(C)Cc3cnccn3)c(C)c2c1	aSyn 5UTR act -73
O=C(c1cc2cc(Br)ccc2o1)N1CCOCC1	aSyn 5UTR act -85
Clc1ccccc1-c1nc2ccccc2[nH]1	aSyn 5UTR act -112.9
Cc1cccn2c(=O)c3cc(C(=O)NCC4CCCO4)c(=N)n(CCc4ccccc4)c3nc12 (stereo unspecified)	aSyn 5UTR act -101
Cc1c(NC(=O)c2ccc(C(C)(C)C)cc2)cccc1[N+](=O)[O-]	aSyn 5UTR act -133
Cn1nc(OC(=O)Nc2ccc(Cl)cc2)cc1C(F)(F)F	aSyn 5UTR act -85.0
N#Cc1c(N)n(C2CCCCC2)c2nc3ccccc3nc12	none
Fc1ccccc1-c1nc2ccccc2[nH]1	aSyn 5UTR act -127.8
O=C(CSc1nnc(-c2ccc(O)cc2)o1)Nc1ccccc1	aSyn 5UTR act -100
CCC(=O)N1CCc2cc(-c3csc(NC(=O)c4ccco4)n3)ccc21	aSyn 5UTR act -77
Cn1ccs/c1=N\C(=O)Nc1cccc(Cl)c1	aSyn 5UTR act -154
O=C(COc1ccc(/C=N/NC(=O)c2cc3ccccc3o2)cc1Cl)Nc1ccccc1	none
CC(C)c1ccc(/C=C2\SC(=O)N(CC(=O)NCCCn3ccnc3)C2=O)cc1	aSyn 5UTR act -110
CCOC(=O)c1ccc(NC(=O)C2C3CCCCC32)cc1 (stereo unspecified)	aSyn 5UTR act -184
Fc1ccc(-c2ncc3ccccn23)cc1	aSyn 5UTR act -100.7
Cc1nc(NC(=O)c2ccccc2)sc1-c1csc(Nc2cccc(F)c2)n1	aSyn 5UTR act -81.1
O=[N+]([O-])c1ccc(-c2nnc(S)n2-c2ccccc2)cc1	aSyn 5UTR act -95
Cc1ccsc1/C=N\NC(=O)c1ccc2c(c1)OCO2	aSyn 5UTR act -96.9
CSc1ccc(/C=N/N2CCN(C)CC2)cc1	aSyn 5UTR act -95
COc1ccc(/C(N)=N/OC(=O)c2cccc([N+](=O)[O-])c2)cc1	aSyn 5UTR act -129.2
CN(C)C(CNC(=O)c1ccc2ccccc2c1)c1ccco1 (stereo unspecified)	aSyn 5UTR act -61.9
COc1ccc(CC(=O)Nc2ccc(-c3cn4ccc(C)cc4n3)cc2)cc1	aSyn 5UTR act -110
COc1ccc(NC(=O)Nc2cccs2)cc1Cl	aSyn 5UTR act -167
COc1cc(NC(=O)n2ncc3cc(Cl)ccc32)cc(OC)c1	aSyn 5UTR act -186
CC1CCN(C(=O)c2cc3c(=O)n4ccccc4nc3s2)CC1	aSyn 5UTR act -77.7
COc1cccc(OCc2cc(/C=N/NC(=O)c3ccn[nH]3)ccc2OC)c1	aSyn 5UTR act -71
Cc1ccc(NC(=O)C(=S)NCc2ccco2)cc1	aSyn 5UTR act -135
COc1ccccc1N1CCN(/N=C/c2cccc(O)c2)CC1	aSyn 5UTR act -111
N#Cc1ccccc1CSc1nc2ccc(NC(=O)c3ccccc3C(=O)O)cc2s1	aSyn 5UTR act -87.4
CCOc1ccc(C2C=C(c3ccccc3)Nc3nnnn32)cc1 (stereo unspecified)	aSyn 5UTR act -152
CCCCn1cnc2sc(-c3ccccc3)cc2c1=O	aSyn 5UTR act -212.7
Cc1ccc(OCc2ccc([N+](=O)[O-])cc2)c([N+](=O)[O-])n1	aSyn 5UTR act -115
COc1ccc(OCC(=O)Nc2ccccc2O)cc1	aSyn 5UTR act -160
CC1CCN(c2ccc(NC(=O)c3cccnc3)cc2)CC1	aSyn 5UTR act -148.7
Fc1ccc(Nc2ccnc(Nc3ccc(F)cc3)n2)cc1	aSyn 5UTR act -93
N/C(=N\OC(=O)c1ccc2c(c1)OCO2)c1ccc(Cl)cc1	aSyn 5UTR act -165
COc1ccc2c(c1)CC/C(=C\c1ccc(C)o1)C2=O	aSyn 5UTR act -170
CC(=O)Nc1ccc(NC(=O)c2ccco2)cc1	aSyn 5UTR act -71
C/C(=C\C(=S)Nc1ccccc1)Nc1cccc2ccccc12	aSyn 5UTR act -104
Oc1ccc(N=Nc2ccc3c(c2)OCCO3)c2cccnc12	none
Cc1sc(N/N=C/c2cccs2)nc1-c1ccccc1	aSyn 5UTR act -211
COCCN=C1Sc2nc3cc(C)c(C)cc3cc2CN1Cc1cccs1	aSyn 5UTR act -78
COC(=O)c1ccc(COc2ccc(CNCc3ccc(Cl)cc3)cc2)cc1	aSyn 5UTR act -92
COCCNC(=O)CSc1nc2ccc(N3CCOCC3)cc2c(=O)n1Cc1ccc(OC)cc1	aSyn 5UTR act -79.9
N#Cc1c(N2CCOCC2)nsc1-c1ccc(C(F)(F)F)cc1	aSyn 5UTR act -133.6
Fc1ccccc1CSCc1nc2ccccc2[nH]1	aSyn 5UTR act -133.3
Brc1ccc2c(c1)OCCOCCOc1cc(Br)ccc1OCCOCCOCCO2	none
Cc1ccc(CSCC(=O)Nc2ccccc2F)cc1	aSyn 5UTR act -81
Cc1cc(C(=O)COc2ccccc2C(N)=O)c(C)n1C1CC1	aSyn 5UTR act -76.2
O=C(Nc1nnc(-c2ccco2)s1)C1CC1	aSyn 5UTR act -76
COC(=O)c1ccc(CN2C(=O)NC3(CCC(C)CC3)C2=O)cc1 (stereo unspecified)	aSyn 5UTR act -70
O=C(Cn1nnc(-c2ccc(NC(=O)c3ccccc3F)cc2)n1)NCc1ccc(F)cc1	aSyn 5UTR act -66
O=C(Nc1ccccc1Cl)c1csc(-c2cccnc2)n1	aSyn 5UTR act -70
CCC(C)Nc1nc(-c2ccc3c(c2)NC(=O)CO3)cs1 (stereo unspecified)	aSyn 5UTR act -112
COc1ccc2c(c1OC)c(=O)n1c3ccc(OC(C)C(=O)NCCN4CCOCC4)cc3c3ccnc2c31 (stereo unspecified)	aSyn 5UTR act -65.2
O=C(CSCCO)Nc1ccc(C2CCCCC2)cc1	aSyn 5UTR act -127.0
S=C(c1ccc(-c2ccccc2Cl)o1)N1CCCCC1	aSyn 5UTR act -170
Cc1ccc(-n2c(C)cc(/C=C3\SC(=O)NC3=O)c2C)cc1	aSyn 5UTR act -174.5
N#Cc1cnn(-c2ncnc3sc(-c4ccccc4)cc23)c1N	aSyn 5UTR act -65
Cc1ccc(N2CN=C3SCC(=O)N3C2)cc1C	aSyn 5UTR act -121
CCOc1cc(/C=N/NC(=O)Nc2ccccc2)ccc1O	aSyn 5UTR act -196.8
CC(C)(C)C1(C)OC(=O)C(=Cc2ccc(OCC(=O)Nc3ccccc3)cc2)C(=O)O1 (stereo unspecified)	aSyn 5UTR act -84
O=C(c1cc(-c2cccc(O)c2)on1)N1CCCCCC1	aSyn 5UTR act -119
